Only a selection was taken, and hits are over-represented in it overall.
Dicer processing: inhibitors of human Dicer processing of pre-microRNA | cat-ELCCA pre-miR-21 Dicer processing, chemiluminescence; active compounds read high | z-score at 25 µM | 47,000 compounds, 6% hits | AID 1347074; in the data active = z-score above about 3, passing the limit was not always enough;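 also: plate controls were vehicle for no effect and no enzyme for full effect; higher signal means more uncleaved substrate so more Dicer inhibition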
Target sequence (Q9UPY3 whole entry, looked up): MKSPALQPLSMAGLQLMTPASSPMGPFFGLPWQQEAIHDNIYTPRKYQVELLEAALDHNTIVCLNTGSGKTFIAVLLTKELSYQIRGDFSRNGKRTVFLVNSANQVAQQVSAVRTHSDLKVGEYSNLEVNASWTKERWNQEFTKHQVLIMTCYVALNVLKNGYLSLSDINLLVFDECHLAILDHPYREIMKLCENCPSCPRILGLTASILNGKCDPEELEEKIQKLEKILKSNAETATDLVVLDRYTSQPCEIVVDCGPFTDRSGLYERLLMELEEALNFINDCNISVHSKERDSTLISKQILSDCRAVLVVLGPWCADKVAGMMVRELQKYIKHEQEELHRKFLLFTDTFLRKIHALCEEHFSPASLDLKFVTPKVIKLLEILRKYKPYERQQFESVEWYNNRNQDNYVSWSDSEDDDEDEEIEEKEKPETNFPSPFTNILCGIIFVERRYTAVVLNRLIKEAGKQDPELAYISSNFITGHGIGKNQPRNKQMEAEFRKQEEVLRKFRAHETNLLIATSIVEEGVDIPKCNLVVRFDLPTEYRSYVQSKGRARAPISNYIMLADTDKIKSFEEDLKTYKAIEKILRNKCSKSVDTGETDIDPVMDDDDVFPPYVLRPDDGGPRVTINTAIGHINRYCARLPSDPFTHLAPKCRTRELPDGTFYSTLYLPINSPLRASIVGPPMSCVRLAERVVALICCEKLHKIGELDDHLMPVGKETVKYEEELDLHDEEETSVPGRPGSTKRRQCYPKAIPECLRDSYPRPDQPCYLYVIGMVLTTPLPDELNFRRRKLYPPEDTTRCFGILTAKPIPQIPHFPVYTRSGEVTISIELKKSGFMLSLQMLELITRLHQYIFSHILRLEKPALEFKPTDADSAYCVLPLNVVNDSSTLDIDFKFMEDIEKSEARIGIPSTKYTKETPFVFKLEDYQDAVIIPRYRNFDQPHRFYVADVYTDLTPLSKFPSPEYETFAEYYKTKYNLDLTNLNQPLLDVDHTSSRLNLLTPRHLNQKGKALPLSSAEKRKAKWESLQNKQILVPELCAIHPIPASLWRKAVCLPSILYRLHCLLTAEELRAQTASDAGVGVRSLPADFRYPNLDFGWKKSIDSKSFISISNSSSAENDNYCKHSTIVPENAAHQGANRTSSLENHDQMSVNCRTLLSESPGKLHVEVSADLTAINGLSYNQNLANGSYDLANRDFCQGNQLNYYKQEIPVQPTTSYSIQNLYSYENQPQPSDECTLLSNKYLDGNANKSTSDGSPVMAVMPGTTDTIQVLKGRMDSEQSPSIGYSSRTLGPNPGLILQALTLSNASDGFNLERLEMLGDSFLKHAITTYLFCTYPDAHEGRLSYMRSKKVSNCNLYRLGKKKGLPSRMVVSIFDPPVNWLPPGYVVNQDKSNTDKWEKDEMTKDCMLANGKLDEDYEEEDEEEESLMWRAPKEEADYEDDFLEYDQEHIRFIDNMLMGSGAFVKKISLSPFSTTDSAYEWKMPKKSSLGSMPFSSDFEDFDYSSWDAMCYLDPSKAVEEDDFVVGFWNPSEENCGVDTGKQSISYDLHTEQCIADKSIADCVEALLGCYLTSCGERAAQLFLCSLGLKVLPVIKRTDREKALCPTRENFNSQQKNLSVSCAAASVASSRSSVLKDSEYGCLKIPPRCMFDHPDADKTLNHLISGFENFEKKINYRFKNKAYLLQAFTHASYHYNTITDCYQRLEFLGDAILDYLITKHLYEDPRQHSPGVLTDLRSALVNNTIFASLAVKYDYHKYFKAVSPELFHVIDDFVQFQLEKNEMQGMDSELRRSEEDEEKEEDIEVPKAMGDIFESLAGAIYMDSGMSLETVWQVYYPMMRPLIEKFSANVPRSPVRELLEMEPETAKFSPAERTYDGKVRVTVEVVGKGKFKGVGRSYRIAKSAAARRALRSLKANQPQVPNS
Starred values were filed as active, the others as inactive.

What do the screens show for `CCOC(=O)c1cc(-c2ccccc2)n(-c2ccc([N+](=O)[O-])cc2)c1C`?
Dicer processing: -0.17

Results for NS(=O)(=O)c1ccc(Sc2ccc(Cl)cc2)s1 ?
Dicer processing: 46

How did COc1cc(NC(=O)C(C)(C)C)ccc1Br do in these assays?
Dicer processing: -0.09

Results for Cc1ccc(N2C(=O)C3ON(c4ccccc4)C(c4ccccc4O)C3C2=O)cc1 (configuration not stated) ?
Dicer processing: 0.87

What do the screens show for `CCCCCCCCC(=O)Nc1nc2c(s1)CCc1cc(OC)ccc1-2`?
Dicer processing: -0.7

What do the screens show for `O=S(=O)(Nc1ccc(Oc2ncnc3cc(Cl)ccc23)nc1)c1ccc(-c2ccccn2)s1`?
Dicer processing: -0.35

What do the screens show for `Cc1cc(=O)[nH]c(SCc2cn3c(C)cccc3n2)n1`?
Dicer processing: 4.8*

Results for CC(=O)Oc1ccc(C2(c3ccc(OC(C)=O)cc3)OC(=O)c3ccccc32)cc1 ?
Dicer processing: 1.4

What do the screens show for `CC(C)(C)c1cc(NS(=O)(=O)c2ccc(Cl)c(Cl)c2)n(-c2ccccc2)n1`?
Dicer processing: 0.18

What do the screens show for `Nc1c(C(=O)c2ccc(Cl)cc2)sc2nc3c(c(-c4cccs4)c12)CCCC3`?
Dicer processing: -0.57

What do the screens show for `Cc1cc(C)c2c(n1)sc1c(=S)nc[nH]c12`?
Dicer processing: 0.54

Results for O=C1CC(Cc2ccc(Cl)cc2)C(=O)N1c1ccccn1 (configuration not stated) ?
Dicer processing: -0.83

How did CC(O)CN1C(=O)c2cccc3cccc(c23)C1=O (configuration not stated) do in these assays?
Dicer processing: 3.2*

How did C=C(C)CC(Nc1ccc(F)cc1)c1ccco1 (configuration not stated) do in these assays?
Dicer processing: 0.5

Results for COc1ccc(-c2nc3cc(N)ccc3o2)cc1Br ?
Dicer processing: 3.2*

What do the screens show for `O=C(CSc1ncn[nH]1)Nc1ncccn1`?
Dicer processing: 0.99

How did Cc1ccc(C(=O)O)c2c1NC(c1ccc(Cl)cc1)C1CC=CC21 (configuration not stated) do in these assays?
Dicer processing: 1.4

How did COC(=O)c1ccc(-c2ccccc2F)cc1 do in these assays?
Dicer processing: -1

How did Cc1c(NCN2C(=O)CCC2=O)cc2c(c1[N+](=O)[O-])C(C)(C)CC2(C)C do in these assays?
Dicer processing: 1.3

Results for COc1cccc(-c2nnc(SC)o2)c1 ?
Dicer processing: 0.93

What do the screens show for `Cc1ccc(C(=O)CSc2nc3cc(C(F)(F)F)ccc3n2C(C)C)cc1`?
Dicer processing: -0.93

What do the screens show for `CC12CC/C(=N\O)C=C1C=CC1C2CCC2(C)C1CCC21CCC(=O)O1` (configuration not stated)?
Dicer processing: -0.52

How did CC(C)(C)c1ccc(OCc2ccc(C(=O)O)cc2)cc1 do in these assays?
Dicer processing: -1.3

How did CCOC(=O)c1sc2nc(C)cc(C)c2c1NC(=O)Nc1cccc(Cl)c1 do in these assays?
Dicer processing: 0.39

How did CC(=O)c1cnn(C(=O)CNC(=O)c2cccnc2Oc2ccccc2)c1C do in these assays?
Dicer processing: 0.11

Results for C=CCSC(=NC#N)S/C=C/C(=O)c1cccc(Br)c1 ?
Dicer processing: -2.2

How did Cc1c(NC(=O)NNc2ccccc2)sc2nc(-c3ccc(Cl)cc3)nn12 do in these assays?
Dicer processing: 4.3

Results for C=CCN(C#N)c1nc(NC(C)C)nc(NC(C)C)n1 ?
Dicer processing: 6.5*

Results for COc1ccc(Oc2coc3cc(OC(=O)c4ccc(F)cc4)ccc3c2=O)cc1 ?
Dicer processing: 0.4

Results for CCOC(=O)CSc1nc2c(c(=O)n1CC)C1(CCCCC1)Cc1ccccc1-2 ?
Dicer processing: 0.85

How did Oc1ccc(CCc2n[nH]c(=S)n2-c2cccc(C(F)(F)F)c2)cc1 do in these assays?
Dicer processing: -0.66

What do the screens show for `COc1ccc(OC)c(S(=O)(=O)c2ccc(Cl)cc2[N+](=O)[O-])c1`?
Dicer processing: 4.2*

Results for O=C1CC(Nc2ccc(N3CCOCC3)cc2)C(=O)N1c1ccccc1F (configuration not stated) ?
Dicer processing: 2.8

Results for COc1nc(Nc2ccccc2)nc(OC)n1 ?
Dicer processing: -1.6

What do the screens show for `O=C(O)CCCC(=O)Nc1cccc2cccnc12`?
Dicer processing: 0.9

Results for O=c1oc(C(O)(c2ccccc2)c2ccccc2)nc2cc([N+](=O)[O-])ccc12 ?
Dicer processing: 0.32

Results for CC(=O)Nc1cccc(-n2nnc(SCC(=O)c3ccc4c(c3)OCCCO4)n2)c1 ?
Dicer processing: 3.1*

Results for Cc1ccc(OC(C)CC(=O)O)c([N+](=O)[O-])c1 (configuration not stated) ?
Dicer processing: 3.1*

What do the screens show for `O=C(/C=C/Sc1ccccn1)c1ccc(Br)cc1`?
Dicer processing: 3*

How did Cc1c(C)c(C)c(C#CCOC2CCCCO2)c(C)c1C (configuration not stated) do in these assays?
Dicer processing: 0.01

Results for OCCCc1nc2ccccc2n1CCCOc1ccc(Cl)cc1 ?
Dicer processing: 0.7

Results for COc1ccc(CNc2ncc(-c3ccc(Br)cc3)n2C)cc1OC ?
Dicer processing: -0.09

How did COC(=O)C1=C(C(=O)c2ccc(C)cc2)C(c2ccccc2OC)n2nnnc2N1 (configuration not stated) do in these assays?
Dicer processing: 0.5

Results for O=C(O)CSCC(=O)N1CCC(n2cccc2)CC1 ?
Dicer processing: -0.16

What do the screens show for `COCCOC(=O)C1=C(C)NC2=C(C(=O)CC(C)(C)C2)C1c1coc2ccccc2c1=O` (configuration not stated)?
Dicer processing: -0.44

How did O=C(O)CC12OC3C4C5CC(C6C5C3C61)C42 (configuration not stated) do in these assays?
Dicer processing: -1.1

How did Cc1ccc2oc(=O)n(CCCOc3ccc(Br)cc3)c2c1 do in these assays?
Dicer processing: 3.2*

How did CCCOC(=O)C1=C(C)NC2=C(C(=O)CC(C)(C)C2)C1c1ccc(O)cc1 (configuration not stated) do in these assays?
Dicer processing: 3.8*

Results for COc1cc(S(=O)(=O)Nc2cccnc2)ccc1F ?
Dicer processing: 0.84

How did CCOC(=O)c1nnn(-c2nonc2N)c1CN(CC)c1ccccc1 do in these assays?
Dicer processing: 5.1*

What do the screens show for `Fc1ccccc1CN1CCN(C2CCCCC2)CC1`?
Dicer processing: 4.1*

How did Oc1ccc2ccccc2c1C1Nc2cccc3cccc1c23 (configuration not stated) do in these assays?
Dicer processing: -2.6

What do the screens show for `Cc1ccc(C(CC(=O)c2ccco2)SCCO)cc1` (configuration not stated)?
Dicer processing: -1.9

Results for COc1cccc(N2CCc3c(C)c(C#N)c4nc5ccccc5n4c32)c1 ?
Dicer processing: -0.09

How did CCC(=O)N1c2ccccc2-c2nnc(SC)nc2OC1c1ccc2c(c1)OCO2 (configuration not stated) do in these assays?
Dicer processing: 0.15

How did COc1ccc(CCNC(=O)OC(C)(C)C(C)=O)cc1OC do in these assays?
Dicer processing: 0.06

How did COC(=O)C(Cc1c[nH]c2ccccc12)N=Cc1ccccc1 (configuration not stated) do in these assays?
Dicer processing: 1.7

What do the screens show for `O=C(Cc1ccccc1)c1ccc(Cl)cc1`?
Dicer processing: -0.54

Results for S=C1CC(c2ccccc2)Sc2ccccc2N1 (configuration not stated) ?
Dicer processing: 0.9

What do the screens show for `CC(C)(C)NC(=O)NNc1nc2ccc(Cl)cc2s1`?
Dicer processing: 3.7*

Screening results deposited in PubChem by Center for Chemical Genomics, University of Michigan.
